Screens deposited in PubChem BioAssay by The Scripps Research Institute Molecular Screening Center.
Compounds with a hit are over-represented: about 2.4% of the library has one in this group of screens.
M1 antag = blocks human M1 muscarinic receptor; P11229; CHO-K1 hM1, Fluo-8 calcium fluorescence, ACh EC80 antagonist; inhibition, % at 3 µM; 360,000 tested, 1.3% active; AID 588852;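 active means percent inhibition above its own plate's cutoff, namely the mean of that plate's compound wells plus 3 SD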;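 further: peak over basal fluorescence ratio during 140 s after agonist addition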
Target sequence (P11229 whole entry, looked up): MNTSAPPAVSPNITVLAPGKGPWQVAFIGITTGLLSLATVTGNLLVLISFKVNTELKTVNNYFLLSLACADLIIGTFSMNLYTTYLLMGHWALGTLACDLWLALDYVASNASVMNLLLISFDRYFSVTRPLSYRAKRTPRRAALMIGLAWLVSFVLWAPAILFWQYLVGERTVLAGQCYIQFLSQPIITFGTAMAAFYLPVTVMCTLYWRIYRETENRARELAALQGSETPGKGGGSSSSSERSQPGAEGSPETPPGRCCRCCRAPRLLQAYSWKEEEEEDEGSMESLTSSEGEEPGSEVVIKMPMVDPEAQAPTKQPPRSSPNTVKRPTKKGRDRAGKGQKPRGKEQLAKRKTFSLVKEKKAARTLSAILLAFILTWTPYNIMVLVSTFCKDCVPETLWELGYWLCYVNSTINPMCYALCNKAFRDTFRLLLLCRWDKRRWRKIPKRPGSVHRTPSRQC
CHO-K1 Ca PAM = M1 PAM counterscreen hit in parental CHO-K1 cells | 360,000 tested, 0.02% active | AID 602247 | ATP EC20, Fluo-8 calcium fluorescence; 0% at ATP EC20, 100% at ATP max | activation, % at 3 µM;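 active means activation above the run cutoff, the mean activation of all test compounds plus 3 SD, cut at about 40% in these data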;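 further: peak over basal fluorescence ratio in a 140 s read after ATP addition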
M1 ag = agonists of human M1 muscarinic receptor; P11229; CHO-K1 hM1, Fluo-8 calcium fluorescence, agonist mode; 0% DMSO, 100% acetylcholine EC100; activation, % at 3 µM; 360,000 tested, 0.33% active; AID 588814;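 active means activation above the run's mean compound activation plus 3 SD, cut at about 16% in these data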;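 further: peak over basal fluorescence ratio within a 140 s kinetic read after compound addition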
CHO-K1 Ca antag = M1 antagonist counterscreen hit in parental CHO-K1 cells; inhibition, % at 3 µM; ATP-induced calcium, Fluo-8 fluorescence; AID 602250; 360,000 tested, 0.6% active;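 active means inhibition above a per-plate cutoff, the plate's mean sample inhibition plus 3 SD, cut at about 24% in these data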
M1 ag parental = counter-screen for M1 agonists: effect in parental CHO-K1 cells. Fluo-8 calcium fluorescence; scaled to maximal ATP response, vehicle zero. activation, % at 3 µM. 360,000 tested, 0.48% active; in the data active means activation above about 15%;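 further: untransfected CHO-K1 host cells lacking M1 receptor as counterscreen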
M1 PAM = human CHRM1 positive allosteric modulation | CHO-K1 hM1, Fluo-8 calcium fluorescence, ACh EC20; 0% = ACh EC20, 100% = maximal ACh | 360,000 tested, 0.088% active | activation, % at 3 µM | AID 588819; in the data active means activation above about 19%, passing the limit was not always enough
A number is an active result.

CCN(CC)c1ccc2cc(-c3nnc(-c4ccncc4)o3)c(=O)oc2c1 was read as M1 antag inactive, CHO-K1 Ca PAM inactive, M1 ag 21.6, CHO-K1 Ca antag inactive, M1 ag parental 18.9 and M1 PAM inactive.
Cc1ccc(C(=O)N[C@H](C(=O)N2CCN(c3ccccc3F)CC2)C(C)C)cc1 was read as M1 antag inactive, CHO-K1 Ca PAM inactive, M1 ag inactive, CHO-K1 Ca antag inactive, M1 ag parental inactive and M1 PAM inactive.
For CC(C)Oc1ccccc1/C=N/NC(=O)c1ccc(F)cc1 the results were M1 antag inactive, CHO-K1 Ca PAM inactive, M1 ag inactive, CHO-K1 Ca antag inactive, M1 ag parental inactive and M1 PAM 22.0.
CCC(C)c1ccc(OCc2ccc(C(=O)O)o2)cc1 (stereo not drawn) was read as M1 antag inactive, CHO-K1 Ca PAM inactive, M1 ag inactive, CHO-K1 Ca antag inactive, M1 ag parental inactive and M1 PAM inactive.
Screening C=C1SC(Nc2c(C)cc(C)cc2C)=NC12CCCCC2 returned M1 antag 68, CHO-K1 Ca PAM inactive, M1 ag inactive, CHO-K1 Ca antag inactive, M1 ag parental inactive and M1 PAM inactive.
C=C1C(=O)C=C2CN(C(=O)c3ccccc3)[C@@](Cc3ccc(F)cc3)(C(=O)OC)[C@@H]12 was read as M1 antag 103.5, CHO-K1 Ca PAM inactive, M1 ag 71.9, CHO-K1 Ca antag 83.3, M1 ag parental 74.5 and M1 PAM inactive.
For NC(=Nc1nc(-c2ccccn2)cc2ccccc12)c1ccccn1 the results were M1 antag 33.2, CHO-K1 Ca PAM inactive, M1 ag inactive, CHO-K1 Ca antag inactive, M1 ag parental inactive and M1 PAM inactive.
For CN(CC(=O)N1CCc2ccccc2C1)c1ccccc1 the results were M1 antag inactive, CHO-K1 Ca PAM inactive, M1 ag inactive, CHO-K1 Ca antag inactive, M1 ag parental inactive and M1 PAM inactive.
Screening CCNC(=S)Nc1ccc(Cl)c([N+](=O)[O-])c1 returned M1 antag 36, CHO-K1 Ca PAM inactive, M1 ag inactive, CHO-K1 Ca antag inactive, M1 ag parental inactive and M1 PAM inactive.
`CN(C(=O)COC(=O)c1cnc(Cl)c(Cl)c1)C1CCCCC1` gave M1 antag inactive, CHO-K1 Ca PAM inactive, M1 ag inactive, CHO-K1 Ca antag inactive, M1 ag parental inactive and M1 PAM inactive.
`Clc1ccc(SCCOCCN2CCCCC2)cc1` gave M1 antag 28, CHO-K1 Ca PAM inactive, M1 ag inactive, CHO-K1 Ca antag inactive, M1 ag parental inactive and M1 PAM inactive.
For COc1ccc(Cl)cc1-c1nc(SCC(=O)N(C)C2CCS(=O)(=O)C2)n[nH]1 (stereo not drawn) the results were M1 antag inactive, CHO-K1 Ca PAM inactive, M1 ag inactive, CHO-K1 Ca antag inactive, M1 ag parental inactive and M1 PAM inactive.
`COC(=O)c1cccc(Cn2c(Cl)c(/C=N/NC(=O)c3ccco3)sc2=O)c1` gave M1 antag inactive, CHO-K1 Ca PAM inactive, M1 ag inactive, CHO-K1 Ca antag inactive, M1 ag parental inactive and M1 PAM inactive.
`CCN(CC)C(=O)C1CCCN(c2ncnc3c2cnn3-c2cccc(C)c2)C1` (stereo not drawn) gave M1 antag inactive, CHO-K1 Ca PAM inactive, M1 ag inactive, CHO-K1 Ca antag inactive, M1 ag parental inactive and M1 PAM inactive.
For OC(CNCC1COc2ccccc2O1)COc1ccccc1F (stereo not drawn) the results were M1 antag inactive, CHO-K1 Ca PAM inactive, M1 ag inactive, CHO-K1 Ca antag inactive, M1 ag parental inactive and M1 PAM inactive.
Screening CN(CC(=O)Nc1ccccc1Br)C(=O)CNC(=O)c1cccs1 returned M1 antag 34, CHO-K1 Ca PAM inactive, M1 ag inactive, CHO-K1 Ca antag inactive, M1 ag parental inactive and M1 PAM inactive.
For CC(C)[C@H](NS(=O)(=O)c1ccc2c(c1)OCCO2)C(=O)OCC(=O)Nc1ccccc1Cl the results were M1 antag inactive, CHO-K1 Ca PAM inactive, M1 ag inactive, CHO-K1 Ca antag inactive, M1 ag parental inactive and M1 PAM inactive.
For CN(C)CCCN(C(=O)c1ccco1)c1nc2c(F)cccc2s1 the results were M1 antag 47, CHO-K1 Ca PAM inactive, M1 ag inactive, CHO-K1 Ca antag inactive, M1 ag parental inactive and M1 PAM inactive.
COc1cccc(/C=N/n2c(-c3n[nH]c4c3CCC4)n[nH]c2=S)c1OC was read as M1 antag 75.7, CHO-K1 Ca PAM inactive, M1 ag inactive, CHO-K1 Ca antag inactive, M1 ag parental inactive and M1 PAM inactive.
CNC(=S)N1CCN(c2ccc(Cl)c(Cl)c2)CC1 was read as M1 antag inactive, CHO-K1 Ca PAM inactive, M1 ag inactive, CHO-K1 Ca antag inactive, M1 ag parental 17 and M1 PAM inactive.
For Cc1ccc(C)c(Cn2nnc(C(=O)Nc3ccc4c(c3)OCCO4)c2N)c1 the results were M1 antag inactive, CHO-K1 Ca PAM inactive, M1 ag 28.1, CHO-K1 Ca antag inactive, M1 ag parental inactive and M1 PAM inactive.
`Cc1cccc(C2(c3cccc(C)c3)CC2C(=O)Nc2ccc([N+](=O)[O-])cc2O)c1` (stereo not drawn) gave M1 antag inactive, CHO-K1 Ca PAM inactive, M1 ag inactive, CHO-K1 Ca antag 26, M1 ag parental inactive and M1 PAM inactive.
Screening COc1ccc(-c2cc(C(=O)NCc3cccc(Cl)c3)[nH]n2)c(C)c1 returned M1 antag inactive, CHO-K1 Ca PAM inactive, M1 ag inactive, CHO-K1 Ca antag inactive, M1 ag parental inactive and M1 PAM inactive.
For O=[N+]([O-])/C=C\c1ccc(N2CCCC2)c(F)c1 the results were M1 antag 51, CHO-K1 Ca PAM inactive, M1 ag 24, CHO-K1 Ca antag inactive, M1 ag parental 27 and M1 PAM inactive.
Screening CC(C)(C)OC(=O)N1CCC(NC(=O)c2[nH]cnc2C(=O)Nc2ccccc2F)CC1 returned M1 antag inactive, CHO-K1 Ca PAM inactive, M1 ag inactive, CHO-K1 Ca antag inactive, M1 ag parental inactive and M1 PAM inactive.
For Cn1c(=O)cc(OCCCC(=O)N2CCN(c3ccccc3)CC2)c2ccccc21 the results were M1 antag inactive, CHO-K1 Ca PAM inactive, M1 ag inactive, CHO-K1 Ca antag 30, M1 ag parental inactive and M1 PAM inactive.
Cc1ccc(OC(C)C(=O)Nc2ccc(S(=O)(=O)Nc3nccs3)cc2)cc1 (stereo not drawn) was read as M1 antag inactive, CHO-K1 Ca PAM inactive, M1 ag inactive, CHO-K1 Ca antag inactive, M1 ag parental inactive and M1 PAM inactive.
For CCOC(=O)C1(CC2CCCCO2)CCN(Cc2cc3ccccc3[nH]2)CC1 (stereo not drawn) the results were M1 antag 29, CHO-K1 Ca PAM inactive, M1 ag 62, CHO-K1 Ca antag inactive, M1 ag parental 57 and M1 PAM inactive.
